Data as given in PubChem BioAssay (Tox21).
Where “and” joins values, the source holds several entries; their conditions need not be identical. Equal entries are not always repeated. Results filed as inconclusive are left out. Entries that show only a call come without a potency. More than one record can exist for a structure, and the calls need not agree. Calls of active or inactive are those of the source. Calls follow the shape of the dose curve; as a rule, active = well fitted inhibition curve with a large enough effect in the repeat runs; inconclusive = weak or mixed curves, or effect the other way; inactive = no such curve, though single readings can be large or run the other way.

Each compound was assayed against Androgen receptor (Homo sapiens) (UniProt P10275) (assay: qHTS assay to identify small molecule antagonists of the androgen receptor (AR) signaling pathway using the MDA cell line (AID 743042; also: nearly all actives have a fitted effect of over 55% in size)). Settings: MDA-kb2 AR-luc, MMTV luciferase, R1881 antagonist, 16 h; series mostly up to 70.3 µM.
Chain of Androgen receptor (Homo sapiens) (P10275 whole entry, looked up): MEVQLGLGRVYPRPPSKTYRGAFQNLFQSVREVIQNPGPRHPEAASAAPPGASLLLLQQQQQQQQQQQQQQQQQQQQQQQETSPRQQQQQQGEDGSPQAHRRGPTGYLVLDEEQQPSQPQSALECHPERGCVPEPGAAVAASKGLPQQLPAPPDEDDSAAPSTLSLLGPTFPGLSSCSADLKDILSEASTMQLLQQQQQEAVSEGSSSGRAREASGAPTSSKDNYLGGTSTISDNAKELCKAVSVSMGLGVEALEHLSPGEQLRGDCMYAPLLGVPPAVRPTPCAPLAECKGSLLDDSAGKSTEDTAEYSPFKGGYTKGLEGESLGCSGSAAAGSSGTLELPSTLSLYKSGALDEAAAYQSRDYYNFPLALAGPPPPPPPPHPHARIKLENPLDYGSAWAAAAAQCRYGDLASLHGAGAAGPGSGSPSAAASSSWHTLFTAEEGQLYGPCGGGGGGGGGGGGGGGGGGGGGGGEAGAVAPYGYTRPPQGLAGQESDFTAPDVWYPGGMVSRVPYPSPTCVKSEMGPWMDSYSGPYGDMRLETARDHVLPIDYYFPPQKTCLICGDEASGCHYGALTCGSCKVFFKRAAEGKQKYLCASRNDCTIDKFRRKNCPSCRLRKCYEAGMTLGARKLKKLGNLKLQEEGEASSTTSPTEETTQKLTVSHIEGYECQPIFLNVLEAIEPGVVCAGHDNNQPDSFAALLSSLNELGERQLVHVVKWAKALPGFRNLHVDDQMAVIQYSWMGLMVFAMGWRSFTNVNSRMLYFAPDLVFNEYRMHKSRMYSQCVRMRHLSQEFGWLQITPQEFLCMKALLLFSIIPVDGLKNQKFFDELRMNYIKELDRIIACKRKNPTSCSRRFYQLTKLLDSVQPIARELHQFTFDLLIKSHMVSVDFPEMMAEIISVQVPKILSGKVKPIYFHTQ
Method in brief: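 Antagonist mode: compounds plus R1881 agonist added to MDA-kb2 AR-luc cells, incubated 16 h at 37C. Luciferase reporter luminescence quantified, with multiplexed CellTiter-Fluor readout for cell viability.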
Potency is read from the fitted curve at half-maximal effect.

Structure (SMILES) | Potency
BrC1CCC(Br)C(Br)CCC(Br)C(Br)CCC1Br (centres undefined) | inactive
Nc1nc(=S)c2[nH]cnc2[nH]1 | inactive
CC(C)CCOCc1ccccc1 | inactive
Cc1ccc(-c2cc(C(F)(F)F)nn2-c2ccc(S(N)(=O)=O)cc2)cc1 | inactive and 60.9 µM (active) and 68.6 µM (active)
Nc1ccc(O)cc1 | 5.96 µM (active) and 12.2 µM (active) and 25.3 µM (active)
CCC(C)(Oc1ccc(C2(c3ccc(OC(C)(CC)C(=O)O)cc3)CCCCC2)cc1)C(=O)O (centres undefined) | inactive
O=Cc1ccc(Cl)cc1 | inactive
O=Nc1ccc(Nc2ccccc2)cc1 | 54.8 µM (active)
CCN(CC)C(=O)Nc1ccc(OCC(O)CNC(C)(C)C)c(C(C)=O)c1 (centres undefined) | inactive
